# Laboratory results: the supplement of paper PMC6555819
# Tested on: RXRa DBDmut IVT, anti-RXR (DBD mutation: RXRa K156A/R161A, NR concentration 90 nM)
# Assay: PBM binding z-score (relative to random genomic background probes); higher = stronger binding; sequences stand for … in GC…GCGATTGACAGCGTAGAATGAAGG
# How it was run: (§1)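 Binding z-scores take random background probes as their reference. They come from custom Agilent 4×180K protein-binding microarrays incubated 1 h with ligand-free nuclear receptor dimers, with antibodies against each partner (one per run) detecting binding. Scanned fluorescence was regression-normalized.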
row,Sequence,PBM binding z-score
1,CTCGAAATGTCGGTTGAGGTGAGTATACGGATAA,0.0185
2,TAGCCTAGGTCATTCAGGGGCCAATATAGAAAGC,2.06
3,CGACCTAGGTCATCCAGGACAGTGAATACATTGA,2.6
4,GCTTGTAGATCAAGGTTGAGAAAGACTAAGCTAA,0.0122
5,GCAGACAGGTGAAACGAAGGTAACTCAGGGTGGC,-0.588
6,ATATGCAGGTTAAGGGTCATTCAGGTTGGTTCGC,2.24
7,ATCCCTAGGTAAAGTTCAGTGAAAGATCGATAGA,1.28
8,CATACTGGGCCAAGGTCATTGATCAGTCAAAGCA,1.62
9,CGTCCAAGGTCAATGGTCAGTGAAGAGATGACGG,3.36
10,CCGACTGGGGCAAGGATACCATAACGCACAGCCA,-0.717
11,CCTAGTTGGTAAGGAGGTCACACACCGGATATGA,0.539
12,TAGCCTAGGTAATTCAGGGGCCAGTATAGAAAGC,-0.687
13,CGTCCATGGTCATAGGAGGTCAGTGAAGACAGAT,0.0145
14,GGAACGAGGGCAAAGTTGATAACATCTGTCGACG,2.93
15,TCGAGTAGGTTACGAATGGGGCATTCAGCTTTCT,0.441
16,TCGAGTAGCTTAGTCGGGGCATTCAGCCAACATA,-0.135
17,CGAACTAGGTCATCCAGGACAGTGAATACATTGA,2.52
18,GCTAGCCGGCCATTTGGGTCACTCAATGACGGGC,-0.739
19,TCATATAGGTAAACAGGTGCAAGTCCGTAAGTTA,1.32
20,CGTCCAAGGTCAAGGTAAGTGAAAGAGACTCGAA,3.26

row,Sequence,PBM binding z-score
1,CCTTACGGGTCACAAGGTTATAGCACGACGAGCG,1.18
2,ACTATTAGTTGAGACGAGGCCAACCGATAGGTTG,0.0149
3,TCTTGTAAATCAAAGGTTAAGAAAGCCGAAGCCT,0.749
4,TCATATAGGTAAACAGGTGAAAGTGCGTAAGTTA,1.66
5,CGTCCAAGATCAAAGGTCAGTGAAGAGATGACGG,0.609
6,CCTGCTAGGTCAATGGTCAGCTACAGCAGCTCGC,1.74
7,AGAGACAGGTGAGTGAAGGTAACTCAGCTGGACG,-0.787
8,ATCTTTAGGTAAAGTTCAGTGAAAGATCGATAGA,1.71
9,TAGCCTAGGTCATGGGCCGGTATACCACGCGAAC,-0.511
10,CCTAGCAGGCCAATCTGTGTCACTCAAGGCTTGA,0.249
11,CGGACTAGGTCAAGGACAGTGAATCTCCGCACGC,1.29
12,ATCTCTAGGTAACCAAGTTCCGTGAATGCCGAAC,0.0901
13,CAAACTAGGTCAAGGTCACAGTCGGTTTGTGCCA,2.66
14,CTCGAAAGGTCGGTTGAGGTAAGTATACGGATAA,0.522
15,TCTCGGAGGGCACGAAGGTCAGAGCTTTCCAGAG,0.77
16,TCATATAGGTAAAAGGTGAAAGTCGGTGTGGTAA,1.87
17,CCGACTGGGGCATAAGCTTACCATAAGCCAGCCC,0.074
18,CCGACTGGGGCAAAGGTTACTATACTCAGTACGA,0.148
19,AGTCAAAGTTCAGGACGAGGTAACCTAAAGCACG,2.85
20,CCAGACAGGTGTAAGGTAACTCAGTCTGGTACGC,0.0922

# Tested on: RXRa homodimer (NR concentration 180 nM)
# Assay: as above
# How it was run: as §1
row,Sequence,PBM binding z-score
1,CTCGAAATGTCGGTTGAGGTGAGTATACGGATAA,0.114
2,TAGCCTAGGTCATTCAGGGGCCAATATAGAAAGC,3.15
3,CGACCTAGGTCATCCAGGACAGTGAATACATTGA,3.37
4,GCTTGTAGATCAAGGTTGAGAAAGACTAAGCTAA,-0.32
5,GCAGACAGGTGAAACGAAGGTAACTCAGGGTGGC,0.938
6,ATATGCAGGTTAAGGGTCATTCAGGTTGGTTCGC,6.59
7,ATCCCTAGGTAAAGTTCAGTGAAAGATCGATAGA,1.16
8,CATACTGGGCCAAGGTCATTGATCAGTCAAAGCA,3.31
9,CGTCCAAGGTCAATGGTCAGTGAAGAGATGACGG,4.67
10,CCGACTGGGGCAAGGATACCATAACGCACAGCCA,0.232
11,CCTAGTTGGTAAGGAGGTCACACACCGGATATGA,4.06
12,TAGCCTAGGTAATTCAGGGGCCAGTATAGAAAGC,-0.137
13,CGTCCATGGTCATAGGAGGTCAGTGAAGACAGAT,2.18
14,GGAACGAGGGCAAAGTTGATAACATCTGTCGACG,1.93
15,TCGAGTAGGTTACGAATGGGGCATTCAGCTTTCT,0.67
16,TCGAGTAGCTTAGTCGGGGCATTCAGCCAACATA,-0.559
17,CGAACTAGGTCATCCAGGACAGTGAATACATTGA,2.79
18,GCTAGCCGGCCATTTGGGTCACTCAATGACGGGC,0.725
19,TCATATAGGTAAACAGGTGCAAGTCCGTAAGTTA,1.27
20,CGTCCAAGGTCAAGGTAAGTGAAAGAGACTCGAA,5.48

row,Sequence,PBM binding z-score
1,CCTTACGGGTCACAAGGTTATAGCACGACGAGCG,6.05
2,ACTATTAGTTGAGACGAGGCCAACCGATAGGTTG,0.182
3,TCTTGTAAATCAAAGGTTAAGAAAGCCGAAGCCT,2.24
4,TCATATAGGTAAACAGGTGAAAGTGCGTAAGTTA,1.17
5,CGTCCAAGATCAAAGGTCAGTGAAGAGATGACGG,5.07
6,CCTGCTAGGTCAATGGTCAGCTACAGCAGCTCGC,2.49
7,AGAGACAGGTGAGTGAAGGTAACTCAGCTGGACG,0.592
8,ATCTTTAGGTAAAGTTCAGTGAAAGATCGATAGA,1.15
9,TAGCCTAGGTCATGGGCCGGTATACCACGCGAAC,3.4
10,CCTAGCAGGCCAATCTGTGTCACTCAAGGCTTGA,-0.389
11,CGGACTAGGTCAAGGACAGTGAATCTCCGCACGC,2.33
12,ATCTCTAGGTAACCAAGTTCCGTGAATGCCGAAC,0.217
13,CAAACTAGGTCAAGGTCACAGTCGGTTTGTGCCA,5.94
14,CTCGAAAGGTCGGTTGAGGTAAGTATACGGATAA,1.83
15,TCTCGGAGGGCACGAAGGTCAGAGCTTTCCAGAG,2.79
16,TCATATAGGTAAAAGGTGAAAGTCGGTGTGGTAA,2.96
17,CCGACTGGGGCATAAGCTTACCATAAGCCAGCCC,-0.312
18,CCGACTGGGGCAAAGGTTACTATACTCAGTACGA,2.8
19,AGTCAAAGTTCAGGACGAGGTAACCTAAAGCACG,3.15
20,CCAGACAGGTGTAAGGTAACTCAGTCTGGTACGC,-0.0847
